The nature of test [1]: Nuclear factor erythroid 2-related factor 2/antioxidant responsive element (Nrf2/ARE) small molecule agonists: luciferase reporter gene qHTS assay in human keratinocytes (AID 1919969). Also: nearly all actives have a fitted effect of over 35% in size.
Test [2] deals with Gonadotropin-releasing hormone receptor (Homo sapiens) (UniProt P30968). The test is described as follows: Human gonadotropin-releasing hormone receptor (GnRHR) small molecule agonists, calcium flux assay in GnRHR-HEK293 cells (AID 1920063). Also: nearly all actives have a fitted effect of over 35% in size. The method in brief: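 Intracellular calcium rise is the read-out: engineered human GnRHR HEK293 cells, dye-loaded, are exposed to DMSO-dissolved compounds and fluorescence at Ex/Em 480/540 is tracked for 3 min.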

Test [3] addresses KiSS-1 receptor (Homo sapiens) (UniProt Q969F8). The test is described as follows: Human kisspeptin (KISS1R) small molecule agonists, calcium flux assay in KISS1R-HEK293 cells (AID 1920064; active = well fitted activation curve with a large enough effect in the repeat runs). The method in brief:
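Concentration-response testing used 15 concentrations in triplicate on human KISS1R-expressing HEK293 cells. Calcium-dependent fluorescence (Ex/Em 480/540) was followed kinetically for 3 min after compound transfer.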

The nature of test [4]: G protein-coupled receptor (GPCR) small molecule agonists, calcium flux assay: HEK293 wild type cell line counter screen (AID 1920065). The method in brief:
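Fluorescence intensity signals activation. After overnight (18 h) culture and a 1 h calcium dye load at 37 C, compounds are added by pin tool and the plate read at 480/540 nm for 3 min in 1 s steps.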

Test [5] can be described thus: p53 small molecule agonists, cell-based qHTS assay with human liver microsomes (AID 1963577).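 Also: p53 response element beta-lactamase reporter cells with liver microsomes plus NADPH.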 In short, it runs like this: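 HLM-supplemented p53RE-bla reporter assay: 16 h compound exposure at 37 C, microsomes and NADPH each 0.5 mg/mL final, read by fluorescence intensity.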
In general terms: In qHTS, concentration-response curves come from the screen itself.

Test [6] is described as follows: p53 small molecule agonists, cell-based qHTS assay with rat liver microsomes (AID 1963578). In short, it runs like this:
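Quantitative HTS of the Tox21 10K library: p53RE-bla cells, rat liver microsomes plus NADPH at 0.5 mg/mL final each, 16 h at 37 C, beta-lactamase fluorescence detection.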

Test [7] can be described thus: p53 small molecule agonists, cell-based qHTS assay with human liver microsomes: qHTS cell viability counter screen (AID 1963579). Also: nearly all actives have a fitted effect of over 45% in size. In short, it runs like this: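 Viability of p53RE-bla cells is measured as CellTiter-Glo luminescence following a 16 h, 37 C incubation with compound, liver microsomes from human donors and NADPH.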
Test [8] can be described thus: p53 small molecule agonists, cell-based qHTS assay with rat liver microsomes: qHTS cell viability counter screen (AID 1963580). Also: nearly all actives have a fitted effect of over 45% in size. In short, it runs like this:
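Luminescent ATP readout (CellTiter-Glo, 30 min at room temperature) reports viability of p53RE-bla HCT-116 cells after 16 h at 37 C with test compounds under metabolic activation by rat liver microsomes and NADPH at 0.5 mg/mL final each.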

Test [9] is described as follows: p53 small molecule agonists, cell-based qHTS assay: qHTS cell viability counter screen (AID 1963581). Also: nearly all actives have a fitted effect of over 45% in size. The method in brief: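 Luminescence from CellTiter-Glo, reflecting ATP content, serves as the cytotoxicity measure; it is taken after the 2 h reporter substrate step in HCT-116 p53RE-bla cells dosed for 16 h at 37 C.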
The nature of test [10]: p53 small molecule agonists, cell-based qHTS assay (AID 1963582; active = well fitted activation curve with a large enough effect in the signal ratio in the repeat runs, not every such curve was filed as active; the % refers to the signal ratio). In short, it runs like this:
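After plating, p53RE-bla cells sat 5 h in the incubator; compounds or DMSO vehicle were pinned in; a 16 h incubation at 37 C followed; FRET substrate was added and, 2 h later at RT, fluorescence was measured.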

Test [11] has as its target 5-hydroxytryptamine receptor 2A (Homo sapiens) (UniProt P28223). The test can be described thus: 5-hydroxytryptamine receptor 2A (HTR2A) small molecule antagonists, cell-based qHTS assay (AID 1963586). Also: nearly all actives have a fitted effect of over 45% in size. In short, it runs like this:
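CHO cells stably expressing human HTR2A were plated for 18 h at 37 C, then loaded with calcium dye for 1 h. Compounds were preincubated 5 min at room temperature before DOI (4 nM solution) was added. Kinetic fluorescence was read for 3 min.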

Test [12] has the same target. The test is described as follows: 5-hydroxytryptamine receptor 2A (HTR2A) small molecule agonists, cell-based qHTS assay (AID 1963587). Also: nearly all actives have a fitted effect of over 30% in size. The method in brief: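 HTR2A-CHO cells, plated 18 h at 37 C/5% CO2, dye-loaded 1 h at 37 C; compounds in DMSO added by pin tool (agonist mode). Intracellular calcium flux read as kinetic fluorescence on FDSS over 2 min at 1 s intervals.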

The nature of test [13]: cAMP Responsive Elements (CRE) small molecule antagonists, cell-based qHTS assay (AID 1963591; active = well fitted inhibition curve with a large enough effect in the signal ratio in the repeat runs, not every such curve was filed as active; the % refers to the signal ratio). The method in brief:
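Stimulation used NKH477 at a final 0.25 uM for 3 h in compound-treated CRE-bla HEK293T cells, seeded 18 h beforehand. Reporter activity was measured with LiveBLAzer B/G FRET substrate after 2 h at room temperature.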

Test [14] concerns the target Beta-2 adrenergic receptor (Homo sapiens) (UniProt P07550). The test is described as follows: Adrenergic beta2 receptor (ADRB2) small molecule antagonists, cell-based qHTS assay (AID 1963592). Also: series mostly up to about 92 µM; nearly all actives have a fitted effect of over 50% in size. The method in brief:
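Assay format: CHO-ADRB2 cells, 18-20hr seeding at 37C/5% CO2, then compound plus 1nM isoproterenol agonist mix for 0.5hr RT. Homogeneous time-resolved fluorescence cAMP detection after 1hr, expressed as 665/615 nm ratio.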

Test [15] has the same target. The test can be described thus: Adrenergic beta2 receptor (ADRB2) small molecule agonists, cell-based qHTS assay (AID 1963593).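 Also: CHO cells stably overexpressing human ADRB2.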 In short, it runs like this: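 CHO cells stably over-expressing ADRB2 were plated overnight at 37C, then dosed with compounds plus a stimulation mix containing 100uM IBMX and 25uM Ro-20-1724 for 0.5hr at room temperature. cAMP was measured by HTRF competition, 1hr.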

The target of test [16] is D(2) dopamine receptor (Homo sapiens) (UniProt P14416). The test is described as follows: Dopamine D2 receptor (DRD2) small molecule agonists, cell-based qHTS assay (AID 1963594). Also: nearly all actives have a fitted effect of over 35% in size. The method in brief: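 HEK293 cells stably expressing DRD2 were cultured 24 h at 37 C, then given Ro20-1724 (0.1 mM final) and compounds for 10 min at room temperature. NKH477 (200nM) was then added for 30 min. cAMP was read by HTRF.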

The target is the same in test [17]. The test is described as follows: Dopamine D2 receptor (DRD2) small molecule antagonists, cell-based qHTS assay (AID 1963595; active = well fitted inhibition curve with a large enough effect in the signal ratio in the repeat runs, with a control signal flat; the % refers to the signal ratio; also: potency is read from the fitted curve at half-maximal effect). The method in brief: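 Readout: HTRF cAMP, cAMP-d2 competing with cellular cAMP for anti-cAMP cryptate, read after 1 h. Cells: DRD2-HEK293. Conditions: 0.1 mM Ro20-1724, 12 nM quinpirole, 200 nM NKH477, 30 min RT.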
Test [18] deals with Muscarinic acetylcholine receptor M1 (Homo sapiens) (UniProt P11229). The test is described as follows: Cholinergic receptor muscarinic 1 (CHRM1) small molecule antagonists, cell-based qHTS assay (AID 1963588). Also: nearly all actives have a fitted effect of over 40% in size. In short, it runs like this: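 Compounds were tested at 15 concentrations in three independent runs. Dye-loaded CHRM1-CHO cells were exposed 5 min at room temperature before stimulation by acetylcholine added at 50nM. Intracellular calcium was read kinetically on FDSS for 3 min.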

The target is the same in test [19]. The test is described as follows: Cholinergic receptor muscarinic 1 (CHRM1) small molecule agonists, cell-based qHTS assay (AID 1963589). Also: nearly all actives have a fitted effect of over 35% in size. The method in brief: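 Fluorescent calcium dye reports M1 activation in stably transfected CHO cells. Compounds, 15 concentrations, added after 1 h dye loading at 37 C; kinetic reading at 1 sec intervals.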
Test [20] in a line: cAMP Responsive Elements (CRE) small molecule agonists, cell-based qHTS assay (AID 1963590). In short, it runs like this: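 Compound exposure lasted 3 h at 37 C/5% CO2 in CRE-bla HEK 293T cells grown in assay medium with 10% dialyzed FBS and 25 mM HEPES. Reporter signal came from LiveBLAzer B/G FRET substrate, 2 h, room temperature.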

A number with no mark means an inactive call. Inconclusive results are not listed. Activity calls are given as the source filed them. Unless noted, calls follow the shape of the full dose curve.

Experimental findings from PubChem BioAssay (Tox21) are described below.

Chain of Muscarinic acetylcholine receptor M1 (Homo sapiens) (P11229 whole entry, looked up): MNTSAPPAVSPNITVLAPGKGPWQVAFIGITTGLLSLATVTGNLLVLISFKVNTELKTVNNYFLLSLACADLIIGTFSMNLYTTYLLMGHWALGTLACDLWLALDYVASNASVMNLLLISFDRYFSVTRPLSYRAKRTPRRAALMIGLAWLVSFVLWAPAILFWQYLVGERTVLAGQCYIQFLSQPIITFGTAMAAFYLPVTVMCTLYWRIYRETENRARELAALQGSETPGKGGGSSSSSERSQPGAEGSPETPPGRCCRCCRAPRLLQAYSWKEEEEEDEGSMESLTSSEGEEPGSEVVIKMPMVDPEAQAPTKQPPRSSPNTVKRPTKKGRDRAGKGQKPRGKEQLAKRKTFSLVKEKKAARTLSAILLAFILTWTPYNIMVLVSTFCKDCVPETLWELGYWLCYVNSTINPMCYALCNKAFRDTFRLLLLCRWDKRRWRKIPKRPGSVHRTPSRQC
Chain of KiSS-1 receptor (Homo sapiens) (Q969F8 whole entry, looked up): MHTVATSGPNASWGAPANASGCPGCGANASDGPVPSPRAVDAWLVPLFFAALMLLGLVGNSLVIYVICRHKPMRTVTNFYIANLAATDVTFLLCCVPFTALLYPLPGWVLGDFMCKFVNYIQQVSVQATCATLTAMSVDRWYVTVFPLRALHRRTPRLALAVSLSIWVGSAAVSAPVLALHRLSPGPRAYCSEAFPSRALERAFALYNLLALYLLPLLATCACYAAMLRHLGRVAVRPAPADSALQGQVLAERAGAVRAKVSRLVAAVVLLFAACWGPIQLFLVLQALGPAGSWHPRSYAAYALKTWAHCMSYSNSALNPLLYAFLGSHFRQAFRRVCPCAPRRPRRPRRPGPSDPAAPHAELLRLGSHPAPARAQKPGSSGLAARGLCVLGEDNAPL
Chain of Gonadotropin-releasing hormone receptor (Homo sapiens) (P30968 whole entry, looked up): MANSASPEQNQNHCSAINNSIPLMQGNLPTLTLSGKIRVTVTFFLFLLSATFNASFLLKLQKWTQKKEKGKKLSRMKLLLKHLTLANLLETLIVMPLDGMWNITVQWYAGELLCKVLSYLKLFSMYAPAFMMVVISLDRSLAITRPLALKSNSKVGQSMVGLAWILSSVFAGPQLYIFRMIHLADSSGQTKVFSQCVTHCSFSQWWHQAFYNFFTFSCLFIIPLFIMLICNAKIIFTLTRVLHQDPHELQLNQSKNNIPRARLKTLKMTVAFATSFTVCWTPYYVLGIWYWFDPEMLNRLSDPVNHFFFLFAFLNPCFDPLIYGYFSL
Chain of Beta-2 adrenergic receptor (Homo sapiens) (P07550 whole entry, looked up): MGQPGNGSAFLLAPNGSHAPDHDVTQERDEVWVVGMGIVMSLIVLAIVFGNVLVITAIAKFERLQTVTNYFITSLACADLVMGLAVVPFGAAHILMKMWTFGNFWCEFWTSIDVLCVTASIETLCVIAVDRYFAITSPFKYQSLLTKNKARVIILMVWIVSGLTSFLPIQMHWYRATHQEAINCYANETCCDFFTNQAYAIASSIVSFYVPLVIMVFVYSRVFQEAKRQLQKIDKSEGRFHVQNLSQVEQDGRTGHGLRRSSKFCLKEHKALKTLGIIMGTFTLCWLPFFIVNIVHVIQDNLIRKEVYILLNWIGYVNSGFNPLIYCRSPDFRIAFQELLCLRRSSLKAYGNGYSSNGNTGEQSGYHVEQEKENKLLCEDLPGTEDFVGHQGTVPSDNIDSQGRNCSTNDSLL
Chain of D(2) dopamine receptor (Homo sapiens) (P14416 whole entry, looked up): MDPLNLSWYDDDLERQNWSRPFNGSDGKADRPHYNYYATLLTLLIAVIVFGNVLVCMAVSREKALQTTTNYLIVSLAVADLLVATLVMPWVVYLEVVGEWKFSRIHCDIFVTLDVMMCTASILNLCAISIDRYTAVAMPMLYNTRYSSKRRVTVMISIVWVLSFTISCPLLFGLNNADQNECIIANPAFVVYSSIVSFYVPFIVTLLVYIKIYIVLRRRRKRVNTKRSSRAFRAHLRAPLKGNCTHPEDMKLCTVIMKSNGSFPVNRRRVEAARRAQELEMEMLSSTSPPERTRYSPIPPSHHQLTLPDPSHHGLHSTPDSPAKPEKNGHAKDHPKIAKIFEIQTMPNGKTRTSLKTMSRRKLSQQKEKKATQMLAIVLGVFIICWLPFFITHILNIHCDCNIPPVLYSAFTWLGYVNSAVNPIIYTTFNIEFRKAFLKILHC
Chain of 5-hydroxytryptamine receptor 2A (Homo sapiens) (P28223 whole entry, looked up): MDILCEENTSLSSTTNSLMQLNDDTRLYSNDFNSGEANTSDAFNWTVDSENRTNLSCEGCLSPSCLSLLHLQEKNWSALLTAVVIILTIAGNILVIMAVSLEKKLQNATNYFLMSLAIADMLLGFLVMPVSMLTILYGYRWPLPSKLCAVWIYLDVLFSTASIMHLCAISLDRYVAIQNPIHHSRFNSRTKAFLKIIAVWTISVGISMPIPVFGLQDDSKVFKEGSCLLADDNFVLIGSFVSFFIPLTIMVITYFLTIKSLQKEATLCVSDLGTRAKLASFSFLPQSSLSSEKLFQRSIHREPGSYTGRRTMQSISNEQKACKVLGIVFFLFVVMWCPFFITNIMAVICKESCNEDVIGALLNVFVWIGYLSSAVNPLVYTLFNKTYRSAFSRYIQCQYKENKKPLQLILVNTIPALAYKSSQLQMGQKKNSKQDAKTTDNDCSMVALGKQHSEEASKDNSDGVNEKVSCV

In the case of `CCCCCCC(O)CCCCCCCCCCC(=O)OC` (stereo not given), the Potency entry in [1], in [2], in test [5], in test [6], in test [7] and in test [8] was “inactive” throughout. In addition, the Potency entry in test [9], in test [10], in [11], in [12], in test [13] and in [14] was “inactive” each time. The Potency entry in test [15], in test [16] and in [17] was “inactive” throughout. Besides, the result in test [3] and in [4] was inactive.

Regarding `Cc1c(C(=O)NCCO)[n+](=O)c2ccccc2n1[O-]`, the Potency result in [1], in test [2], in test [5], in test [6], in test [7] and in test [8] was “inactive” each time. Further, the Potency entry in test [9], in [10], in test [11], in [12], in test [18] and in [19] was “inactive” throughout. Also, the Potency result in test [20], in test [13] and in [17] was “inactive” each time. For the same compound, the outcome in test [3] and in [4] was inactive.

Consider `Cc1nc2ccccn2c(=O)c1CCN1CCC(C(=O)c2ccc(F)cc2)CC1`, for which the Potency result in [1], in test [2], in test [5], in test [6], in [7] and in [8] was “inactive” in each case. In addition, the Potency result in test [9], in test [10], in test [11], in [12], in [18] and in [19] was “inactive” throughout. The Potency entry in [20] and in test [16] was “inactive” in each case. Also, the outcome in [3] and in test [4] was inactive. Moreover, the Potency in [17] is 531 nM (active).

For the compound `C[C@H]1O[C@H](O[C@H]2[C@H](O)[C@@H](O)[C@@H](O[C@H]3[C@H](O)[C@@H](O)[C@H](O)O[C@@H]3CO)O[C@@H]2CO)[C@H](O)[C@@H](O)[C@@H]1N[C@H]1C=C(CO)[C@@H](O)[C@H](O)[C@H]1O`, the Potency entry in test [1], in test [2], in test [5], in [6], in test [7] and in test [8] was “inactive” throughout. The Potency entry in [9], in [10], in test [20], in [13], in test [14] and in test [15] was “inactive” each time. In test [16], the Potency entry was “inactive”. In addition, the result in test [3] and in [4] was inactive.

For `CC(C)C(=O)OCc1ccccc1`, the Potency entry in [1], in test [2], in test [5], in [6], in [7] and in test [8] was “inactive” in each case. Also, the Potency result in test [9], in test [10], in test [11], in test [12], in test [18] and in test [19] was “inactive” throughout. The Potency entry in test [20], in test [13], in [14], in test [16] and in [17] was “inactive” throughout. For the same compound, the outcome in test [3] and in [4] was inactive.

Consider `Cc1nc2n(c(=O)c1CCN1CCC(c3noc4cc(F)ccc34)CC1)CCCC2`, for which the Potency result in test [1], in [2], in test [5], in test [6], in test [7] and in test [8] was “inactive” throughout. Further, the Potency entry in test [9], in test [10], in test [20], in test [13] and in [16] was “inactive” throughout. Further, the outcome in test [3] and in [4] was inactive.

Turning to `O=C(OCC(O)CO)c1ccccc1Nc1ccnc2c(C(F)(F)F)cccc12` (stereo not given), the Potency result in [1], in test [2], in [5], in [6], in test [7] and in test [8] was “inactive” throughout. The Potency result in test [9], in [10], in [11], in test [12], in test [18] and in [19] was “inactive” in each case. Besides, the Potency entry in test [14], in test [16] and in test [17] was “inactive” in each case. The outcome in [3] and in test [4] was inactive.
